{"source": "PubChem BioAssay (NCI)", "note": "“And” between values parts separate entries of the source, which are not always exact repeats. Equal values may be shown once. Compounds without any hit were thinned out: in the full panel of roughly 83,000, 20% have a hit.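 Growth was measured after 48 h exposure to one concentration of compound in 96-well plates. Values under 10 count as active.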 The source made the active and inactive calls."}
{"tested_on": "HL-60(TB) leukemia", "assay": "NCI-60 one-dose screen, 48 h (100 = growth as untreated, 0 = no growth, -100 = all killed)", "details": "10 µM unless noted"}
{"smiles": "O=C(NNc1nccc(Nc2ccc(S(=O)(=O)Nc3ccncc3)cc2)n1)c1ccccc1", "growth": "119% (inactive)"}
{"smiles": "CCCCCn1ncc(-c2c(O)c(O)cc3c(O)c(-c4c(C)cc5c(-c6cnn(CCCCC)n6)c(O)c(O)cc5c4O)c(C)cc23)n1", "growth": "-22.3% (active)"}
{"smiles": "NC(N)=NN=C(c1ccccc1)c1ccccc1", "growth": "-8.59% (active)"}
{"smiles": "Clc1ccc(/C=N\\N2CCCCCC2)cc1", "growth": "99.3% (inactive) and 77.3% (inactive)"}
{"smiles": "O=S(=O)(NCCCNc1cc(-c2cn(-c3ccccc3)nc2-c2cccc(O)c2)ccn1)c1ccc(Cl)cc1", "growth": "1.22% (active)"}
{"smiles": "C#C[C@]1(O)CC[C@H]2[C@@H]3CC=C4c5nc(Nc6ccc(OC)cc6OC)sc5CC[C@]4(C)[C@H]3CC[C@@]21C", "growth": "17.9% (inactive)"}
{"smiles": "Fc1ccc(-c2cn3c(nc4ccccc43)c(-c3ccccc3)n2)cc1", "growth": "99.8% (inactive)"}
{"smiles": "OCCOCCN(Cc1ccccn1)Cc1cc(I)cc(I)c1O", "growth": "63.3% (inactive)"}
{"smiles": "CC(C)N1C(=O)/C(=C2\\SC(=S)N(C(C)C)C2=O)SC1=S", "growth": "100% (inactive)"}
{"smiles": "O=C(Nc1cccc(-n2cc(-c3ccncc3)c(-c3ccc(O)c(Cl)c3)n2)c1)Nc1ccc(Cl)c(Cl)c1", "growth": "-13.2% (active)"}
{"smiles": "O=CC1(C2(C=O)c3ccccc3-c3ccccc32)c2ccccc2-c2ccccc21", "growth": "-52.3% (active)"}
{"smiles": "CC(C)(C(=O)c1cccnc1)c1cccnc1", "growth": "99.5% (inactive) and 126% (inactive)"}
{"smiles": "COc1cc(C2CC(c3cccc(Nc4ccnc5cc(Cl)ccc45)c3)=NN2C=O)cc(OC)c1OC", "note": "(stereo not given)", "growth": "-7.92% (active)"}
{"smiles": "CN1C(=O)N(C)C2Nn3c(s/c(=C\\c4ccc(Cl)cc4Cl)c3=O)=NC21", "note": "(stereo not given)", "growth": "41.5% (inactive)"}
{"smiles": "CCNC(=S)NNC(=O)c1cc2ccc1CCc1ccc(cc1)CC2", "growth": "100% (inactive)"}
{"smiles": "O=C(O)C1CCCN1C(=O)OCc1ccccc1", "note": "(stereo not given)", "growth": "102% (inactive)"}
{"smiles": "COC(=O)[C@H]1CCCN1C(=O)C1CCCN1C(=O)[C@@H](Cc1ccccc1)NC(=S)Nc1cc(C(F)(F)F)cc(C(F)(F)F)c1", "note": "(stereo not given in full)", "growth": "112% (inactive) and 58.9% (inactive)"}
{"smiles": "CCOC(=O)c1nc2c3ccccc3ccn2c1C(=O)OCC", "growth": "97.1% (inactive)"}
{"smiles": "CCCCNC(=O)Oc1ccc2c(=O)c3sc4c(=O)c5ccccc5c(=O)c4c3c(=O)c2c1", "growth": "-43.3% (active)"}
{"smiles": "O=Cc1ccc([N+](=O)[O-])s1", "growth": "81.9% (inactive)"}
{"smiles": "Nc1nc(N)c(C=Nc2ccc(Br)cc2)c(Nc2ccc(Br)cc2)n1", "growth": "90% (inactive)"}
{"smiles": "[2H]C1([2H])[C@H](C)O[C@H](C)C([2H])([2H])N1c1ccc(NC(=O)c2cccc(-c3ccc(OC(F)(F)F)cc3)c2C)cn1", "growth": "56.3% (inactive)"}
{"smiles": "NC(=O)c1c(NC(=S)Nc2ccc(OC(F)(F)F)cc2)sc2c1CCC1(C2)OCCO1", "growth": "94.2% (inactive)"}
{"smiles": "N#Cc1c(N)[nH]c(S)c1C#N", "growth": "99% (inactive)"}
{"smiles": "COc1cc(C2CC(c3cc(OC)c(OCCCOc4ccc(-n5c(/C=C/c6ccccc6)nc6ccccc6c5=O)cc4)c(OC)c3)=NO2)cc(OC)c1OC", "note": "(stereo not given)", "growth": "119% (inactive)"}
{"smiles": "O=C(Nc1cccc(-n2ccc3c(NC(=O)c4ccccc4)nccc32)c1)c1cccc(C(F)(F)F)c1", "growth": "0.531% (active)"}
{"smiles": "CCN(CC)CCCC(C)N=c1cc(Nc2cc(=NC(C)CCCN(CC)CC)c3cc(OC)ccc3o2)oc2ccc(OC)cc12", "note": "(stereo not given)", "growth": "-65.3% (active)"}
{"smiles": "COc1ccccc1/C=C1\\Oc2cc(OCCCN3CCCC3)ccc2C1=O", "growth": "78.7% (inactive)"}
{"smiles": "Nc1cc2ccccc2c(O)c1O", "growth": "4.42% (active)"}
{"smiles": "Nc1c(C(=O)Nc2cccc(Cl)c2Cl)sc2nc3c(cc12)C(=O)CCC3", "growth": "96.6% (inactive)"}
{"smiles": "C=C1CCC2C(C)(CO)C(O)CCC2(C)C1CC(NCc1ccccc1)C1=CCOC1=O", "note": "(stereo not given)", "growth": "111% (inactive)"}
{"smiles": "CC(C)c1cc(CNc2nc(Nc3cc(C4CC4)[nH]n3)cc(N3CCN(C)CC3)n2)on1", "growth": "-32.9% (active)"}
{"smiles": "O=C(Nc1ccccc1)Oc1c(Cl)c(Cl)c(Cl)c(Cl)c1Cl", "growth": "86.8% (inactive) and 92.2% (inactive)"}
{"smiles": "CCOC(=O)C(CCC#N)(CCC#N)C(=O)OCC", "growth": "103% (inactive)"}
{"smiles": "CC(=O)Nc1nc2ccc(NS(=O)(=O)c3cccc4c(N(C)C)cccc34)cc2[nH]1", "growth": "27.8% (inactive)"}
{"smiles": "c1ccc(CNc2c3ccccc3nc3ccccc23)cc1", "growth": "43.8% (inactive)"}
{"smiles": "c1ccc(C(Nc2ccccn2)(c2ccccc2)c2ccccc2)cc1", "growth": "90.4% (inactive)"}
{"smiles": "Cc1c(C(=O)NCc2ccccc2)[n+](=O)c2cc(F)ccc2n1[O-]", "growth": "189% (inactive)"}
{"smiles": "CNCCNc1nc2ccccc2c2c(=O)c3cc(F)ccc3oc12", "growth": "95.4% (inactive)"}
{"smiles": "COc1cc(-n2cc(-c3cc(O)c(C/C=C(\\C)CCC=C(C)C)c(O)c3)nn2)cc2c1O[C@]1(C)CC[C@@H](O)C(C)(C)[C@H]1C2", "growth": "-13.9% (active)"}
